Here are results for five compounds from PubChem BioAssay.

Structures are written as SMILES. Active and inactive are the calls of the source. Unless noted, the rule behind the calls is not given here.

Test [1] can be described thus: anti-His antibody binders, primary screen, artefact control for SMM control protein annotation, biochemical, small-molecule microarray, 635 nm fluorescence (AID 1128).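 Note: score merges feature fluorescence with signal-to-noise for each printed compound spot.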 The settings on record: anti-His Alexa647 antibody binding, higher = more signal.
For test [2], the system named is Human papillomavirus type 1a E7 protein (residues 1-88). Put plainly: HPV1a E7 small-molecule binders, primary screen, biochemical, small-molecule microarray, residues 1-88, 635 nm (AID 1129). The settings on record: small-molecule microarray binding, fluorescence 635 nm; higher = more signal.
For test [3], the target named is Focal adhesion kinase 1 (Homo sapiens) (UniProt Q05397). Put plainly: small-molecule microarray binders of FAK, primary screen, biochemical, 635/667 nm fluorescence, BSA, DTT (AID 1130).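 Note: composite of spot emission at 667 nm and signal to noise over triplicate slides.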 The settings on record: PTK2 binding, 635 nm fluorescence, higher = more signal.
Focal adhesion kinase 1 (Homo sapiens), sequence (Q05397 whole entry, looked up): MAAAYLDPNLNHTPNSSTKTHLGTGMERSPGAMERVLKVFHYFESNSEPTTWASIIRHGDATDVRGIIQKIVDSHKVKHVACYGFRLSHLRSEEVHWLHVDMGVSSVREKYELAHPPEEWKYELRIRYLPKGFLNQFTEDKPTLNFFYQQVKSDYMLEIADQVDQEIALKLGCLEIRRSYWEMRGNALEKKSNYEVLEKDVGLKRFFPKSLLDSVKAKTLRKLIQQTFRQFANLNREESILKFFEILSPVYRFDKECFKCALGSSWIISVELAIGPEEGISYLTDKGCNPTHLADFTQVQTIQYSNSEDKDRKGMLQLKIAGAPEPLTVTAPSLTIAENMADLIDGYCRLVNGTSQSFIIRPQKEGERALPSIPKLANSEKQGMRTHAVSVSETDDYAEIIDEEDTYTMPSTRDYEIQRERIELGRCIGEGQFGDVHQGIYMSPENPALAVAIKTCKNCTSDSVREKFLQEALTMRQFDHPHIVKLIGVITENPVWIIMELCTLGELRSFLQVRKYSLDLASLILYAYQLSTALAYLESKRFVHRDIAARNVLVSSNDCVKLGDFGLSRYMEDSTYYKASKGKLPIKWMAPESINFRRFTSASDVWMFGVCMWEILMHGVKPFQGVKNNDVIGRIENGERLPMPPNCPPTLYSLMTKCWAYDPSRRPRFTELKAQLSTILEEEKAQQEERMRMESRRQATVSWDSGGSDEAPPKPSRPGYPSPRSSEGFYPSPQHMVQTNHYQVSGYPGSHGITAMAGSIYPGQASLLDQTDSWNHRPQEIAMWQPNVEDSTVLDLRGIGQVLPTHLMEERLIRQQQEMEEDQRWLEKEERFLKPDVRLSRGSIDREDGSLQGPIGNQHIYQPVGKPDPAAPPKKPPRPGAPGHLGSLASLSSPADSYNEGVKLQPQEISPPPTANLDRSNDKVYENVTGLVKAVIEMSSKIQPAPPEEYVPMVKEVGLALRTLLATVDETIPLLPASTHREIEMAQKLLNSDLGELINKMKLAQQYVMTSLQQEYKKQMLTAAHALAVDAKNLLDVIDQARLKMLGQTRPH
The test system of test [4] is Fibrinogen (Alexa647-labelled). In words: fibrinogen binders on compound microarrays, profiling panel, artefact control for SMM control-protein annotation, biochemical, small-molecule microarray, 635/667 nm fluorescence (AID 1131).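 Note: z-score merges 667 nm fluorescence with per-spot signal-to-noise over triplicate slides.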 The note with it: fibrinogen-A647 binding fluorescence, higher = more signal.
Test [5] has as its target Follistatin (Homo sapiens) (UniProt P19883). Put plainly: follistatin binders on small-molecule microarrays, primary screen, biochemical, small-molecule microarray, 635/667 nm fluorescence (AID 1132). The settings on record: FST binding, 635 nm fluorescence, higher = more signal.
Test [6] addresses Fibroblast growth factor 2 (Homo sapiens) (UniProt P09038). Put plainly: FGF2 binders on small-molecule microarrays, primary screen, biochemical, small-molecule microarray, 635/667 nm fluorescence (AID 1133). The settings on record: small-molecule microarray binding, FGF2, fluorescence 635/667; higher = more signal.
Test [7] in a line: mitochondrial membrane potential change in A549 cells, profiling panel, cell-based, JC-1 fluorescence, basal, 24 h, 100 nL (AID 1138).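 Note: A549 lung adenocarcinoma cells under basal conditions with no added stimulus; test concentration not given here.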 The settings on record: higher = more signal.
Another test has as its system Lefty1. Put plainly: Lefty1 binders on small-molecule microarrays, primary screen, biochemical, small-molecule microarray, 635/667 nm fluorescence (AID 1139). The settings on record: small-molecule microarray binding, fluorescence 635/667; higher = more signal.
In test [8] the test system is wheat germ agglutinin (Triticum aestivum), Alexa647-labelled. In words: wheat germ agglutinin binders on compound microarrays, profiling panel, artefact control for SMM control-protein annotation, biochemical, small-molecule microarray, 635/667 nm fluorescence (AID 1140).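 Note: score merges 667 nm feature emission with signal to noise over triplicate slides.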 The settings on record: WGA-A647 binding, 635 nm fluorescence, higher = more signal.
Test [9] concerns the target Luciferin 4-monooxygenase (Photinus pyralis) (UniProt P08659). In words: firefly luciferase enzyme inhibitors, primary screen, biochemical, luminescence, purified enzyme, 2006 set (AID 1141).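 Note: cell-free assay with purified firefly luciferase at 100 ng per well in PBS; test concentration not given here.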 The note with it: SteadyGlo luminescence, 30 min, higher = more signal, called active from +8 up or from −8 down.
The test system of test [10] is Wnt5a (protein binding on small-molecule microarray). Put plainly: Wnt5a binders on small-molecule microarray, primary screen, biophysical, 635/667 nm fluorescence (AID 1142).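 Note: fluorescence read at 667 nm with signal to noise per printed feature.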 The settings on record: 635 nm fluorescence, higher = more signal.
Test [11] can be described thus: cell viability in Huh7 cells, primary screen, cytotoxicity control for HCV replication inhibitor project, CellTiter-Glo luminescence, basal, 48 h (AID 1143).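 Note: Huh7 hepatoma cells carrying a hepatitis C replication reporter with no stimulus; test concentration not given here.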 The settings on record: Huh7 HCV replicon, higher = more signal, called active from +8 up or from −8 down.
The nature of test [12]: P. aeruginosa biofilm formation inhibitors, primary screen, PAO1 strain, BacTiter-Glo luminescence, LB-PBS (AID 1144). The note with it: 12 h, higher = more signal.
Test [13] can be described thus: CREB reporter modulators without forskolin, primary screen, cell-based, PC12, CRE-LacZ reporter, unstimulated (AID 1145). The note with it: no forskolin, luminescence, 4.5 h, higher = more signal, called active from +8 up or from −8 down.
Test [14] is described as follows: CREB reporter modulators under forskolin, primary screen, cell-based, PC12, CRE-LacZ reporter, forskolin-stimulated (AID 1146).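 Note: PC12 cells with 6xCRE LacZ reporter stimulated by forskolin 10 µM; beta-galactosidase reporter signal reflecting CREB driven transcription.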 The settings on record: luminescence, 4.5 h, higher = more signal, called active from +8 up or from −8 down.
The target in test [15] is Streptavidin (Streptomyces avidinii) (UniProt P22629). Put plainly: streptavidin binders on small-molecule microarray, primary screen, artefact control for SMM compound annotation, biophysical, 635/667 nm fluorescence (AID 1147).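 Note: signal reflects streptavidin binding to arrayed compounds as a control protein.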 The settings on record: streptavidin binding, higher = more signal.
Streptavidin (Streptomyces avidinii), sequence (P22629 whole entry, looked up): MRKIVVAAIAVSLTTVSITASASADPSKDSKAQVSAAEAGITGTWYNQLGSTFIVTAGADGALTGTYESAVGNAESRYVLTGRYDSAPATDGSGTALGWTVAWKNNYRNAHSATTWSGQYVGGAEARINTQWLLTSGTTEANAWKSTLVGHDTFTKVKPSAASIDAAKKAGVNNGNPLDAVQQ
Test [16] in a line: small-molecule binders of probe aInhba, primary screen, biochemical, small-molecule microarray, 635/667 nm fluorescence (AID 1148).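 Note: score merges 667nm spot fluorescence with signal-to-noise for antibody binding to printed compounds.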 The settings on record: higher = more signal.
Test [17] deals with Torsin-1A (Homo sapiens) (UniProt O14656). Put plainly: torsin A binders from cell lysate, primary screen, small-molecule microarray, wild-type, 635/667 nm (AID 1149). The note with it: COS7 hTOR1A-WT lysate, 635 nm fluorescence, higher = more signal.
Torsin-1A (Homo sapiens), sequence (O14656 whole entry, looked up): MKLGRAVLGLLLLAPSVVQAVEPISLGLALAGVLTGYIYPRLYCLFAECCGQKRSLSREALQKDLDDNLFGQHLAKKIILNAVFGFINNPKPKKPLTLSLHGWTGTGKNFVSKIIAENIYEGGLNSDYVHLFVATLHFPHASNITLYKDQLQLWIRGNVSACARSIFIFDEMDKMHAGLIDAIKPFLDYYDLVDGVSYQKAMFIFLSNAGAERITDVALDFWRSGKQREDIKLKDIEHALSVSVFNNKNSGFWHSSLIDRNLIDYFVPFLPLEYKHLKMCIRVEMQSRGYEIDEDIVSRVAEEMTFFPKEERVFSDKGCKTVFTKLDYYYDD
Test [18] shares this target. Put plainly: small-molecule binders of mutant TOR1A in lysate, primary screen, cell lysate, small-molecule microarray, COS7 lysate, 635/667 nm fluorescence (AID 1150).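 Note: score pools 667 nm emission and signal to noise measuring lysate protein binding.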 The note with it: COS7 hTOR1A mutant lysate, 635 nm fluorescence, higher = more signal.
In test [19] the test system is Sonic hedgehog protein (Shh). In words: small-molecule binders of Shh protein, primary screen, biochemical, small-molecule microarray, 635/667 nm fluorescence (AID 1151).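 Note: Shh protein binding to compounds spotted on small-molecule microarray slides; score combines spot fluorescence intensity with signal-to-noise across triplicate slides.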 The note with it: small-molecule microarray binding, 635 nm fluorescence; higher = more signal.

Follistatin (Homo sapiens), sequence (P19883 whole entry, looked up): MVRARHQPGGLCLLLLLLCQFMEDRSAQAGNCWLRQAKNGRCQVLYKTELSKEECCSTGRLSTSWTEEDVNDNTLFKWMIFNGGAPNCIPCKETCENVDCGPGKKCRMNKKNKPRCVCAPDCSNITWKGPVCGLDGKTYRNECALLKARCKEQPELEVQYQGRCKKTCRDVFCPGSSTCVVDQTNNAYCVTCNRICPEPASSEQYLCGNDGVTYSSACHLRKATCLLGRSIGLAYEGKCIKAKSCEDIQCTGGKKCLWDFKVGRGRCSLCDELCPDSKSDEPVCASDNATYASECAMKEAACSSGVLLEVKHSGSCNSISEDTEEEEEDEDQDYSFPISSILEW
Fibroblast growth factor 2 (Homo sapiens), sequence (P09038 whole entry, looked up): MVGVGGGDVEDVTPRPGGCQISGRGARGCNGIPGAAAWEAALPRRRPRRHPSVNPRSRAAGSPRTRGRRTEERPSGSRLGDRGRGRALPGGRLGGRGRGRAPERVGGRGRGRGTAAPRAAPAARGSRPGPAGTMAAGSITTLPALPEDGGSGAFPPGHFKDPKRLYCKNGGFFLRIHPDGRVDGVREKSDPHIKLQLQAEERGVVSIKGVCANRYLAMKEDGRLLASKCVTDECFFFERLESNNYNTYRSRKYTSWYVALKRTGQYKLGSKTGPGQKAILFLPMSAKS
Luciferin 4-monooxygenase (Photinus pyralis), sequence (P08659 whole entry, looked up): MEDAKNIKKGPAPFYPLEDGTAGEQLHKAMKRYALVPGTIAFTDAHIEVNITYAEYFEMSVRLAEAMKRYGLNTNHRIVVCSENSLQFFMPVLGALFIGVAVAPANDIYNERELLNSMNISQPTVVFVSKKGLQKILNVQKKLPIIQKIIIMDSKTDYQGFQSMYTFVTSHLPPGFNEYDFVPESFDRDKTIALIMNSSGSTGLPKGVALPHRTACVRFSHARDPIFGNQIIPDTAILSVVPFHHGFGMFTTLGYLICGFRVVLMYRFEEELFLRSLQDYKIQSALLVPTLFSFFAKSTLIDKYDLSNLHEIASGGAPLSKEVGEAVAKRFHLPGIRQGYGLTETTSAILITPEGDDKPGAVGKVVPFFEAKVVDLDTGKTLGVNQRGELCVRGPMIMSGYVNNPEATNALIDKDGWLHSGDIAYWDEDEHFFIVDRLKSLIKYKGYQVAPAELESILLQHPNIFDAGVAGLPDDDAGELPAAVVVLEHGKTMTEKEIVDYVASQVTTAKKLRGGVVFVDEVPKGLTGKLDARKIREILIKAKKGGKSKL

For `C=CCC(OC(C)=O)[C@@H]1[C@@H](N(Cc2ccc(-c3cccc(C(F)(F)F)c3)o2)C(=O)c2cccc3ccccc23)c2cc(OCCCO)ccc2N1C(=O)c1ccc(-c2ccccc2)cc1` (stereo not given in full), the composite z-score was 0.955 in [1]; -0.661 in test [2]; -0.438 in test [3]; -0.739 in test [4]; 0.999 in [5]; 0.598 in test [6]. The composite z-score is 0.641 in the test with Lefty1; -0.643 in test [8]; 0.0391 in test [10]; 0.0133 in test [15]; -0.0112 in test [16]; 0.1 with Torsin-1A (Homo sapiens) [17]. Besides, the composite z-score in the test with Torsin-1A (Homo sapiens) [18] was -0.138; in test [19], 1.06. In addition, the z-score is -0.328 in [7]; 0.23 (inactive) in test [9]; -1.63 (inactive) in test [11]; 0.595 (inactive) in [12]; -0.272 (inactive) in test [13]; -0.262 (inactive) in test [14].

In the case of `COc1ccc(C(=O)Nc2ccc3c(c2)[C@]2(O[C@@H](CCO)[C@H]([Si](C)(C)c4ccc(OC)cc4)[C@H]2C)C(=O)N3Cc2ccccc2)cc1`, the composite z-score in test [1] is -0.155; in [2], 0.809; in test [3] it was 0.411; in test [4], 0.491; in [5], 1.39; in [6], 0.827. The composite z-score in the test on Lefty1 was 1.26; in [8], 0.161; in [10], 0.476; in [15] it was 0.328; in test [16], -0.0209; with Torsin-1A (Homo sapiens) [17], 0.816. Besides, the results for the composite z-score (with Torsin-1A (Homo sapiens) [18]; in test [19]) were 0.671 and 1.83, respectively. Moreover, the z-score in test [7] was 0.168; in [9], -0.777 (inactive); in test [11] it was -8.09 (active); in [12], -1.18 (inactive); in [13] it was 1.82 (inactive); in [14], -0.606 (inactive).

Turning to `COCCOC(=O)N1C(=O)[C@@]2(c3cc(C#Cc4ccc(OC)cc4)ccc31)[C@H](C(=O)N1CCc3cc(OC)c(OC)cc3C1)[C@H]1C(=O)O[C@H](c3ccccc3)[C@H](c3ccccc3)N1[C@@H]2c1ccc(OCCO)cc1`, the composite z-score in test [1] was 0.839; in test [2], 1.13; in test [3], 0.5; in test [4], 0.195; in [5], 1.19; in test [6], 1.3. For the same compound, the composite z-score was found to be 0.88 in the test on Lefty1; 0.596 in [8]; 0.4 in test [10]; 0.364 in test [15]; 0.124 in test [16]; 0.666 with Torsin-1A (Homo sapiens) [17]. The composite z-score worked out at 0.528 in the test with Torsin-1A (Homo sapiens) [18] and 1.69 in test [19]. The z-score is -1.79 in [7]; -1.23 (inactive) in test [9]; -0.831 (inactive) in test [11]; -0.959 (inactive) in test [12]; -1.27 (inactive) in test [13]; -0.194 (inactive) in [14].

On to `C[C@@H]1ON(c2ccccc2)[C@H](c2ccccc2)[C@H]1C(=O)N1C(=O)OC[C@H]1Cc1ccccc1`, for which the composite z-score in test [1] is 0.39; in test [2] it was 0.569; in [3], 0.507; in [4], -0.178; in test [5] it was 0.586; in test [6] it was 0.375. The composite z-score is 0.675 in the test on Lefty1; 0.237 in test [8]; -0.0187 in test [10]; 1.9 in test [15]; -0.0538 in test [16]; 0.242 with Torsin-1A (Homo sapiens) [17]. Besides, the composite z-score was -0.0355 in the test with Torsin-1A (Homo sapiens) [18] and 0.637 in test [19]. Moreover, the z-score in test [7] was 2.24; in test [9], 0.549 (inactive); in test [11] it was -1.04 (inactive); in test [12], -0.516 (inactive); in test [13], 0.951 (inactive); in test [14], 0.053 (inactive).

Take `CCCCCCC#C[Si](O[C@H](c1ccccc1)c1cn(Cc2cccc(Cl)c2)nn1)(C(C)C)C(C)C`: the composite z-score in test [1] amounted to 1.16; in [2], 0.696; in [3], 0.035; in test [4], 0.201; in test [5], 0.363; in [6], 0.142. Moreover, the composite z-score is 0.234 in the test on Lefty1; 0.403 in test [8]; -0.14 in [10]; 0.967 in [15]; 0.0367 in [16]; 0.317 with Torsin-1A (Homo sapiens) [17]. The composite z-score with Torsin-1A (Homo sapiens) [18] worked out at 0.213; in test [19] it was 0.179. The z-score in [7] is 1.4; in [9] it was 0.163 (inactive); in test [11], -0.736 (inactive); in [12], -0.628 (inactive); in test [13], -1.12 (inactive); in test [14] it was -0.687 (inactive).
